The panel holds about 79,000 compounds, 15% with a hit somewhere; the sample as a whole holds those more often. Unmarked numbers belong to inactive results. The source made the active and inactive calls. Cut-off read from the data, not from the text of the source: active = growth inhibition above about 70%; inactive = the rest.
What was measured:
[1] = NCI Yeast Anticancer Drug Screen. Data for the rad50 strain (AID 155);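 note: 0% = growth of vehicle-only cultures of the same strain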; conditions: S. cerevisiae rad50 strain growth inhibition, hits give high values
Method in brief: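 A DNA repair-deficient yeast mutant serves as the test organism; compound-induced growth inhibition is calculated against vehicle-treated cells.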

[2] = NCI Yeast Anticancer Drug Screen. Data for the mec2-1 strain (AID 157); conditions: S. cerevisiae mec2-1 strain, hits give high values
Method in brief: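 Growth inhibition is read against vehicle-treated controls after compound exposure of the mec2-1 yeast strain, which is defective in DNA damage repair or cell cycle control.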

[3] = NCI Yeast Anticancer Drug Screen. Data for the sgs1 mgt1 strain (AID 161);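 note: 0% = growth of cultures given vehicle only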; conditions: S. cerevisiae sgs1 mgt1 strain, hits give high values
Method in brief: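 This yeast growth screen uses a strain with defined DNA-repair lesions; compound-treated growth is compared with vehicle-treated growth.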

[4] = NCI Yeast Anticancer Drug Screen. Data for the cln2 rad14 strain (AID 165);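 note: 0% = growth equal to vehicle treated cultures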; conditions: S. cerevisiae cln2 rad14 strain, hits give high values
Method in brief: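 Growth inhibition, relative to vehicle-treated controls, is the read-out. The test organism is a yeast strain with defined genetic alterations, cln2 rad14.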

[5] = NCI Yeast Anticancer Drug Screen. Data for the bub3 strain (AID 167); conditions: S. cerevisiae bub3 mutant strain, hits give high values
Method in brief: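 Inhibition values come from growth of compound-treated mutant yeast normalised to vehicle-treated controls.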

[6] = NCI Yeast Anticancer Drug Screen. Data for the mlh1 rad18 strain (AID 175); conditions: S. cerevisiae mlh1 rad18 strain growth inhibition, hits give high values
Method in brief: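 Cells of a genetically altered yeast strain, deficient in DNA damage repair, were treated with compound. Their growth was then compared with that of vehicle-treated cultures to give inhibition.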

[7] = at 5.0 µM (retest, dose inferred, filed as 0.5)
[8] = at 50.0 µM (retest, dose inferred, filed as 5.0)

Row | SMILES | growth inhibition [1, 7] | growth inhibition [1, 8] | growth inhibition ([1]; at 50.0 µM) | growth inhibition [2, 7] | growth inhibition [2, 8] | growth inhibition ([2]; at 50.0 µM) | growth inhibition [3, 7] | growth inhibition [3, 8] | growth inhibition ([3]; at 50.0 µM) | growth inhibition [4, 7] | growth inhibition [4, 8] | growth inhibition ([4]; at 50.0 µM) | growth inhibition [5, 7] | growth inhibition [5, 8] | growth inhibition ([5]; at 50.0 µM) | growth inhibition [6, 7] | growth inhibition [6, 8] | growth inhibition ([6]; at 50.0 µM)
1 | C=CC[C@]1(C(C)Cc2ccc(OC)c(OC)c2)C[C@@H](OC)C=CC1=O (some centres not stated) | -7% | 89% (active) | 88% (active) | 8% | 89% (active) | 93% (active) | 0% | 85% (active) | 88.8% (active) | 13% | 86% (active) | 88.5% (active) | 7% | 92% (active) | 89.5% (active) | -1% | 92% (active) | 96% (active)
2 | COc1ccccc1NC(=O)CC(=O)N1N=C(C)C(N=Nc2ccc(I)cc2)C1=O (configuration not stated) | 5% | 36% | 93% (active) | 6% | 30% | 11.1% | 6% | 28% | 83.1% (active) | 2% | 20% | -39.5% | 5% | 41% | 33% | 2% | 41% | 85.6% (active)
3 | CCOc1ccc(N=NS(=O)(=O)O)cc1 | -8% | 14% | 61.1% | -11% | -23% | -5.45% | -12% | -24% | -6.5% | -29% | -88% | 15% | -7% | -13% | -23.1% | -2% | -5% | 9.4%
4 | O=C(/C(=C/c1ccc2c(c1)OCO2)c1ccccc1)c1ccc(OCCN2CCCC2)cc1 | -2% | -4% | 34.9% | 3% | -8% | 58.5% | -3% | -16% | 31.1% | -2% | -8% | 12.8% | -7% | -1% | 3.45% | 5% | 19% | 7.35%
5 | CCCCCCCCCCCC(=O)NCCc1ccc(O)c(O)c1 | 4% | 94% (active) | 97.2% (active) | 5% | 96% (active) | 98.5% (active) | 4% | 95% (active) | 97.5% (active) | -3% | 55% | 94.2% (active) | -7% | 91% (active) | 95.8% (active) | 1% | 96% (active) | 98% (active)
6 | CS(=O)(=O)OCCN(CCOS(C)(=O)=O)c1ccc(C=Nc2ccc(-c3csc(-c4ccc(Br)cc4)n3)cc2)cc1 | 33% | 95% (active) | 94% (active) | 43% | 96% (active) | 97.2% (active) | 18% | 90% (active) | 94.2% (active) | 19% | 92% (active) | 81.2% (active) | -4% | 90% (active) | 74.8% (active) | 60% | 96% (active) | 96% (active)
7 | CSC(=S)CC(O)[C@@H]1CC2c3ccccc3C1c1ccccc12 (some centres not stated) | -5% | 94% (active) | 76.7% (active) | 1% | 93% (active) | 84.3% (active) | 1% | 93% (active) | 65.7% | 2% | 92% (active) | 79.7% (active) | 17% | 93% (active) | 77% (active) | 5% | 93% (active) | 71.5% (active)
8 | CC(=O)Nc1ccc(-c2nnc(SCC(=O)Nc3cccc(Cl)c3)o2)cc1 | 14% | 45% | 22.2% | 1% | 39% | 15.6% | 10% | 33% | 55.6% | 15% | 49% | -33.8% | 8% | 56% | 73.7% (active) | 2% | 71% (active) | 28.7%
9 | CN(C)C(=S)/N=c1\ssc(=S)n1-c1ccccc1 | 17% | 100% (active) | -13.9% | 39% | 99% (active) | -8.8% | 50% | 100% (active) | -13.1% | 38% | 99% (active) | -17.1% | 46% | 100% (active) | -2.45% | 23% | 99% (active) | 20.7%
10 | COC(=O)CSC(=S)Nc1ccc(Cl)cc1 | 3% | 92% (active) | 83.5% (active) | -6% | 96% (active) | 4.25% | -4% | 97% (active) | 44.3% | -5% | 60% | -74.6% | -7% | 85% (active) | 36.5% | 7% | 98% (active) | 51.4%
11 | N=C(N)Cc1ccc(NC(=O)c2ccc(C(=O)Nc3ccc(CC(=N)N)cc3)cc2)cc1 | 3% | -8% | 21.4% | 2% | 14% | 34.2% | -11% | -21% | 78.4% (active) | -7% | -16% | 14.7% | -3% | -11% | 56.3% | 2% | -49% | 27.9%
12 | CC(C)CCCCCCCCCCCCC(=O)NCC(=O)NC1C(O)C(O)C(Nc2ncnc3nc[nH]c23)OC1C(O)CO (configuration not stated) | 25% | 53% | 34.5% | 26% | 46% | 25.9% | 7% | 43% | 52.2% | 5% | -14% | 47.9% | 18% | 63% | 52.4% | 44% | 63% | 53.9%
13 | CCC/C(C)=N/NC(=S)SC | 70% (active) | 95% (active) | 96.8% (active) | 38% | 95% (active) | 90.5% (active) | 27% | 96% (active) | 94.2% (active) | 6% | 84% (active) | 77.5% (active) | 65% | 94% (active) | 96.7% (active) | 72% (active) | 95% (active) | 96.3% (active)
14 | O=C(N/N=C/c1ccc2c(c1)OCO2)c1ccc([N+](=O)[O-])cc1 | 3% | 2% | 5.35% | -14% | -15% | 14.5% | 8% | 7% | 14.8% | 4% | 5% | 30.7% | 0% | 16% | 0.25% | 3% | 13% | 57%
15 | CCCCCCCCCCCCCCCC1C(N)C(=O)N(C)N1C (configuration not stated) | -33% | 96% (active) | 89.7% (active) | -25% | 97% (active) | 91.2% (active) | -19% | 95% (active) | 91.7% (active) | -30% | 94% (active) | 88% (active) | -51% | 95% (active) | 89.5% (active) | -43% | 95% (active) | 90.4% (active)
16 | CC(C)c1cccc(O)c1O | 7% | 1% | 87.2% (active) | -7% | 14% | 89.4% (active) | 9% | 13% | 82.3% (active) | 23% | 38% | 86.3% (active) | -1% | 45% | 89.5% (active) | -1% | 4% | 86.9% (active)
17 | O=C1c2cccc(NCCNCCO)c2C(=O)c2cccc(NCCNCCO)c21 | 18% | 58% | -10.3% | -8% | -8% | 7% | 17% | 13% | 31% | 24% | 32% | 15.4% | 15% | 22% | 45.1% | 8% | 15% | 8.2%
18 | CC(CCl)OC(=O)Nc1cccc(C(F)(F)F)c1 (configuration not stated) | 55% | 82% (active) | 73.1% (active) | 40% | 50% | 31.5% | 42% | 70% (active) | 83% (active) | 41% | 51% | 62% | 37% | 77% (active) | 74.8% (active) | 55% | 87% (active) | 73% (active)
19 | CCCCCCCCCCCCCCCC1(OC)C[N+](C)(C)CCO1 (configuration not stated) | 99% (active) | 99% (active) | 99.5% (active) | 100% (active) | 100% (active) | 99.7% (active) | 99% (active) | 100% (active) | 99.7% (active) | 100% (active) | 100% (active) | 99.5% (active) | 99% (active) | 99% (active) | 99.7% (active) | 99% (active) | 100% (active) | 99.7% (active)
